{
  "source": "the supplement of paper PMC12350171",
  "note": "Where a name gives a salt, the structure may show the parent alone. A number with no mark means an inactive call.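 The calls were made as follows: active = AUC significantly below DMSO controls by Student t-fit with adjusted P under 0.01; inactive = not significantly reduced.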",
  "data": [
    {"tested_on": "Haemophilus parainfluenzae", "test": "growth AUC normalised to DMSO control (fraction of control); higher = less growth inhibition, active = hit call of the paper", "conditions": "20 µM", "outline": "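Three biological replicates were carried out, with OD578 read hourly for 24 h. Before inoculation at a starting OD578 of 0.01, pathogens were passaged anaerobically twice; plates were pre-reduced mGAM containing 20 μM compound and 1% DMSO, sealed with breathable membranes, and the Haemophilus parainfluenzae medium carried added hemin and NAD. Area under each growth curve was calculated by the trapezoidal rule up to the exponential-to-stationary transition and normalised to DMSO controls on the same plate.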", "values": [
      {"smiles": "COc1ccc2[nH]c([S+]([O-])Cc3ncc(C)c(OC)c3C)nc2c1", "note": "(stereo not drawn) [Omeprazole]", "growth AUC normalised to DMSO control": 0.919},
      {"smiles": "CCOC(=O)C1=C(C)NC(C)=C(C(=O)OC)C1c1cccc(Cl)c1Cl", "note": "(stereo not drawn) [Felodipine]", "growth AUC normalised to DMSO control": 0.863},
      {"smiles": "C[C@]12CC[C@@H]3c4ccc(OS(=O)(=O)O)cc4CC[C@H]3[C@@H]1CCC2=O", "note": "[Estropipate piperazine salt]", "growth AUC normalised to DMSO control": 0.985},
      {"smiles": "CN1CCN(c2c(F)cc3c(=O)c(C(=O)O)cn(CCF)c3c2F)CC1", "note": "[Fleroxacin]", "growth AUC normalised to DMSO control": "0.0399 (active)"},
      {"smiles": "COc1ccccc1OCCNCC(O)COc1cccc2[nH]c3ccccc3c12", "note": "(stereo not drawn) [Carvedilol]", "growth AUC normalised to DMSO control": 0.963},
      {"smiles": "CCOC(=O)c1ccc(OC(=O)CCCCCNC(=N)N)cc1", "note": "[Gabexate mesilate]", "growth AUC normalised to DMSO control": 0.919},
      {"smiles": "Clc1ccc(C(Cn2ccnc2)OCc2csc3c(Cl)cccc23)c(Cl)c1", "note": "(stereo not drawn) [Sertaconazole nitrate]", "growth AUC normalised to DMSO control": 1.07},
      {"smiles": "COc1cc(OC)c(C(=O)CCCN2CCCC2)c(OC)c1", "note": "[Buflomedil hydrochloride]", "growth AUC normalised to DMSO control": 1.01},
      {"smiles": "O=C1CCc2cc(OCCCCc3nnnn3C3CCCCC3)ccc2N1", "note": "[Cilostazol]", "growth AUC normalised to DMSO control": 1.26},
      {"smiles": "COc1cc2nc(N3CCN(C(=O)C4COc5ccccc5O4)CC3)nc(N)c2cc1OC", "note": "(stereo not drawn) [Doxazosin mesylate]", "growth AUC normalised to DMSO control": 0.992},
      {"smiles": "CCc1oc2ccccc2c1C(=O)c1cc(Br)c(O)c(Br)c1", "note": "[Benzbromarone]", "growth AUC normalised to DMSO control": 0.987},
      {"smiles": "CCOC(=O)C1=C(C)NC(C)=C(C(=O)OCC)C1c1ccccc1/C=C/C(=O)OC(C)(C)C", "note": "[Lacidipine]", "growth AUC normalised to DMSO control": 1.01},
      {"smiles": "Nc1nc(N)c2nc(-c3ccccc3)c(N)nc2n1", "note": "[Triamterene]", "growth AUC normalised to DMSO control": 0.935},
      {"smiles": "Cc1onc(-c2c(F)cccc2Cl)c1C(=O)N[C@@H]1C(=O)N2[C@@H]1SC(C)(C)[C@@H]2C(=O)O", "note": "[Flucloxacillin sodium]", "growth AUC normalised to DMSO control": 0.944},
      {"smiles": "CNC(=C[N+](=O)[O-])NCCSCc1csc(CN(C)C)n1", "note": "[Nizatidine]", "growth AUC normalised to DMSO control": 0.993},
      {"smiles": "C=CC[N@@+]12CC[C@@]34c5ccccc5N5/C=C6/[C@H]7C[C@H]8[C@@]9(CC[N@@+]8(CC=C)C/C7=C/CO)c7ccccc7N(/C=C(/[C@@H](C[C@@H]31)/C(=C\\CO)C2)[C@H]54)[C@@H]69", "note": "[Alcuronium chloride]", "growth AUC normalised to DMSO control": 1},
      {"smiles": "Cn1c(=O)c2c(ncn2CC2OCCO2)n(C)c1=O", "note": "[Doxofylline]", "growth AUC normalised to DMSO control": 1.02},
      {"smiles": "Cc1ccc(NC(=O)c2ccc(CN3CCN(C)CC3)cc2)cc1Nc1nccc(-c2cccnc2)n1", "note": "[Imatinib]", "growth AUC normalised to DMSO control": 1.09},
      {"smiles": "CCN(CC)C(=O)Nc1ccc(OCC(O)CNC(C)(C)C)c(C(C)=O)c1", "note": "(stereo not drawn) [Celiprolol hydrochloride]", "growth AUC normalised to DMSO control": 0.991},
      {"smiles": "COc1ccccc1Oc1c(NS(=O)(=O)c2ccc(C(C)(C)C)cc2)nc(-c2ncccn2)nc1OCCO", "note": "[Bosentan]", "growth AUC normalised to DMSO control": 0.966},
      {"smiles": "CCc1ccc(CCOc2ccc(CC3SC(=O)NC3=O)cc2)nc1", "note": "(stereo not drawn) [Pioglitazone]", "growth AUC normalised to DMSO control": 0.955},
      {"smiles": "NS(=O)(=O)c1cc(C(=O)O)cc(N2CCCC2)c1Oc1ccccc1", "note": "[Piretanide]", "growth AUC normalised to DMSO control": 1.06},
      {"smiles": "c1ccc(-c2ccc(C(c3ccccc3)n3ccnc3)cc2)cc1", "note": "(stereo not drawn) [Bifonazole]", "growth AUC normalised to DMSO control": 0.998},
      {"smiles": "CC(C)(C)NC[C@H](O)c1ccc(O)c(CO)c1", "note": "[Levalbuterol hydrochloride]", "growth AUC normalised to DMSO control": 0.993},
      {"smiles": "O=C1OCCN1/N=C/c1ccc([N+](=O)[O-])o1", "note": "[Furazolidone]", "growth AUC normalised to DMSO control": "0.361 (active)"},
      {"smiles": "CN[C@H]1CC[C@@H](c2ccc(Cl)c(Cl)c2)c2ccccc21", "note": "[Sertraline]", "growth AUC normalised to DMSO control": 0.929},
      {"smiles": "Cc1ncc([N+](=O)[O-])n1CCO", "note": "[Metronidazole]", "growth AUC normalised to DMSO control": 0.906},
      {"smiles": "Cc1cc(=O)oc2cc(O)ccc12", "note": "[Hymecromone]", "growth AUC normalised to DMSO control": 1}
    ]}
  ]
}
